For 13 compounds, Potency results are on record in PubChem BioAssay (NCATS).

Results filed as inconclusive are left out. Where a call stands in place of a potency, no number is given. Calls of active or inactive are those of the source. Calls follow the shape of the dose curve; as a rule, active = well fitted inhibition curve with a large enough effect; inconclusive = small, poorly fitted or top-dose-only effect, or effect the other way; inactive = flat fitted curve, though single readings scatter.

The nature of this experiment: qHTS for Inhibitors of Plasmodium falciparum (CP250) proliferation (AID 504320). The settings on record: P. falciparum CP250 in erythrocytes, SYBR Green DNA, 72 h; series mostly up to 6.7 µM. In outline:
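Erythrocytes infected with P. falciparum line (0.3% parasitemia, 2.5% hematocrit final) incubated with compounds 72 h at 37 °C, 5% CO2; SYBR Green lysis buffer added, fluorescence read next day. Normalized to 0.29 uM artemisinin and DMSO.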
As to `CC1(OC(=O)CCc2ccccc2)C(=O)C=C2C=C(c3ccc(C#N)cc3)N(c3ccccc3)C=C2C1=O` (stereo not drawn), the Potency entry is “inactive”.
Consider `CCCCC1=CC2=CC(=O)C(C)(OC(=O)CC)C(=O)C2=CN1CCCN(CC)CC` (stereo not drawn), for which the Potency result was “inactive”.
Consider `COC(=O)C(C(=O)OC)C1c2ccccc2C=C(C)N1C(=O)OC` (stereo not drawn), for which the Potency result is “inactive”.
To `COC(=O)C1=C(C(=O)OC)[C@@H]2Nc3ccccc3[C@@]23C[C@@H](C(=O)OC)N(S(=O)(=O)c2c(C)noc2C)C3=N1` belongs “inactive”.
For `C/C=C/C1=Cc2ccccc2C(CC(=O)OC)N1C(=O)OC` (stereo not drawn), the Potency result is “inactive”.
With `C=CCN1C=C2C(=O)C(C)(OC(=O)CC)C(=O)C=C2C=C1CCCC` (stereo not drawn), the Potency result is “inactive”.
Take `CCCCS(=O)(=O)N1C2=NC(C(=O)OC)=C(C(=O)OC)[C@@H]3N(C)c4ccc(OC)cc4[C@]23C[C@H]1C(=O)OC`: the Potency result is “inactive”.
`COC(=O)C1=C(C(=O)OC)[C@@H]2Nc3ccccc3[C@@]23C[C@@H](C(=O)OC)N(C(=O)c2ccc(Br)cc2)C3=N1`: the Potency entry is “inactive”.
For the compound `C=CCOC(=O)N[C@H](C(C(=O)OC)=C(C)NCc1ccccc1)c1ccc(C)cc1`, the Potency entry was “inactive”.
With `CCCCC1=CC2=CC(=O)C(C)(OC(=O)CC)C(=O)C2=CN1C1CCCC1` (stereo not drawn), the Potency entry is “inactive”.
On to `CCCCC1=CC2=CC(=O)C(C)(OC(=O)CC)C(=O)C2=CN1c1ccncc1` (stereo not drawn), for which the Potency result is “inactive”.
In the case of `C=CCN1c2ccccc2[C@]23C[C@@H](C(=O)OC)N(S(=O)(=O)c4ccc(C#N)cc4)C2=NC(C(=O)OC)=C(C(=O)OC)[C@H]13`, the Potency result was “inactive”.
Turning to `CC1(OC(=O)CCc2ccccc2)C(=O)C=C2C=C(c3ccc(C#N)cc3)N(C3CCCC3)C=C2C1=O` (stereo not drawn), the Potency result was “inactive”.
